Most compounds without a hit are left out; they make up all but 11% or so of the library.
L3MBTL1 block: qHTS Assay for the Inhibitors of L3MBTL1; Lethal(3)malignant brain tumor-like protein 1 (Homo sapiens), Q9Y468; AlphaScreen L3MBTL1–H3K9me1 peptide binding; Potency, µM (top dose mostly 57.1 µM), without a hit: at the top dose activity, negative = inhibition, usual class: inhibitors; hit rate 0.66% among 230,000; AID 485360, 2010; note: % is set by controls: 0 for no effect and ±100 for the full control effect; nearly all actives have a fitted effect of over 60% in size
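L3MBTL1 (50 nM) pre-complexed 30 min with biotinylated H3(1-15)K9me1 peptide (75 nM), then compounds added for 30 min at room temperature; AlphaScreen streptavidin donor/nickel chelate acceptor beads (10 ug/mL final) read after 30 min dark incubation.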
HP1b chromo inh: HTS for Inhibitors of HP1-beta Chromodomain Interactions with Methylated Histone Tails; AlphaScreen HP1-beta / biotin-H3K9me3 peptide binding; Potency, µM (top dose mostly 114 µM), for the others: at the highest dose activity change, negative = inhibition, hits mostly inhibitors; hit rate 0.56% among 390,000; Chromobox protein homolog 1 (Homo sapiens), P83916; note: nearly all actives have a fitted effect of over 70% in size
Target sequence (P83916 whole entry, looked up): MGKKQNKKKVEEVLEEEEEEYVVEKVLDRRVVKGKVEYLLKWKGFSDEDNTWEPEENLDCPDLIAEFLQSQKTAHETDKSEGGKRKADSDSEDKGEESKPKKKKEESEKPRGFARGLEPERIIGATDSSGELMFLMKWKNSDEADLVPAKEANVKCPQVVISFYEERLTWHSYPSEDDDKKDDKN
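AlphaScreen: HP1-beta (50 nM) preformed 30 min with biotin-H3(1-18)K9me3 peptide (50 nM) in PBS pH 7.4, 0.01% Tween-20. Compound added for 30 min at RT, then streptavidin donor/nickel chelate acceptor beads (10 ug/mL) for 30 min.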
BAZ2B block: qHTS Assay for Inhibitors of BAZ2B | Bromodomain adjacent to zinc finger domain protein 2B (Homo sapiens), Q9UIF8 | AlphaScreen BAZ2B-H3K14Ac peptide displacement | Potency, µM (highest dose often 114 µM), for the others: top-dose activity change, negative = inhibition, hits mostly inhibitors | hit rate 4.4% among 360,000 | AID 504333, 2011; note: % is set by controls: 0 for no effect and ±100 for the full control effect; nearly all actives have a fitted effect of over 60% in size
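AlphaScreen displacement: compounds (up to 110uM) incubated 30 min at room temperature with a preformed 50 nM BAZ2B/50 nM biotinylated H3K14Ac peptide complex in PBS pH 7.4 with Tween-20. Donor and acceptor beads at 10 ug/mL final added, 20 min light-protected before reading.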
JMJD2A Tudor: qHTS Assay for Inhibitors of JMJD2A-Tudor Domain; Lysine-specific demethylase 4A (Homo sapiens), O75164; AlphaScreen JMJD2A-Tudor / H3K4me3 peptide binding; Potency, µM (top dose mostly 114 µM), inactives show top-dose activity change, negative = inhibition, usual class: inhibitors; hit rate 4.4% among 390,000; AID 504339, 2011; note: % is set by controls: 0 for no effect and ±100 for the full control effect; nearly all actives have a fitted effect of over 50% in size
G9a block: qHTS Assay for Inhibitors of Histone Lysine Methyltransferase G9a; Histone-lysine N-methyltransferase EHMT2 (Homo sapiens), Q96KQ7; G9a H3K9 monomethylation, AlphaScreen, 2 h; Potency, µM (highest dose often 102 µM), for inactives: at the highest dose activity, negative = inhibition, usual class: inhibitors; hit rate 8.8% among 350,000; AID 504332, 2011; note: % is set by controls: 0 for no effect and ±100 for the full control effect; nearly all actives have a fitted effect of over 75% in size
Target sequence (Q96KQ7 913-1193 limits assumed): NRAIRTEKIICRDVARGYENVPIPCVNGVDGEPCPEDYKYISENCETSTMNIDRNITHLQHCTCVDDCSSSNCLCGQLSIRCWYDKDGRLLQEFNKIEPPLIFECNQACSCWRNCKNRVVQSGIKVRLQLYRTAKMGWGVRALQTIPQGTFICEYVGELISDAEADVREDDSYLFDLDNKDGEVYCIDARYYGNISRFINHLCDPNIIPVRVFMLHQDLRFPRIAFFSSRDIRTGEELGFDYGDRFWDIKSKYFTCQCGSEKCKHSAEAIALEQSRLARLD
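G9a (20 nM) preincubated 15 min RT with compounds, then 500 nM biotinylated H3K9 peptide and 20 uM SAM added; 2 h RT reaction. Monomethyl-H3K9 product detected by AlphaScreen with anti-H3K9me1 antibody, streptavidin donor and anti-rabbit IgG acceptor beads.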
Active calls of the source: *; ? = inconclusive; nt = no result given; ! = a repeat was not active; [ ] = another dose, or the depositor's remark. Calls come from the whole dose curve; as a rule, active = well fitted inhibition curve with a large enough effect; inconclusive = small, poorly fitted or top-dose-only effect; inactive = no such curve, though single readings can be large or run the other way. Potency is the fitted concentration of half-maximal effect.

SMILES	L3MBTL1 block	HP1b chromo inh	BAZ2B block	JMJD2A Tudor	G9a block
Nc1ccccc1Sc1ccccc1[N+](=O)[O-]	-3%	-23%	?	?	-47%[59 µM]
COc1ccc(-c2ccc(SCC(=O)c3ccc(F)cc3)nn2)cc1OC	-1%	14%	4%	-11%	35µM*
COc1cccc(N=CNc2cccc(OC)c2)c1	nt	-20%	nt	50µM*	nt
Cc1ccc(C)n1-n1c(C)nc2sc(-c3ccccc3)cc2c1=O	-19%	-22%	?	?	14µM*
OC(COc1ccc(C2C=CCC2)cc1)CN1CCCCC1 (stereo unspecified)	-4%	-19%	-4%	-29%	40µM*
COCCN(C(=O)CSc1nnc(-c2ccc(C)c(C)c2)o1)c1c(N)n(CC(C)C)c(=O)[nH]c1=O	5%	-3%	-3%	-11%	79µM*
CCOC(=O)c1c(-c2ccccc2Cl)csc1NC(=O)c1cc(S(=O)(=O)N2CCOCC2)ccc1C	-9%	?	-27%	-13%	7.9µM*
CCCCNC(=O)C1CCC(CNS(=O)(=O)c2ccc(Cl)cc2)CC1 (stereo unspecified)	nt	25%	16%	-13%	17%[59 µM]
O=C(NCCc1nc2ccccc2n1CCO)C1CCCCC1	nt	nt	nt	-11%	nt
Cn1nc(-c2ccccc2F)c2cc(C(=O)N3CCN(c4ccccc4F)CC3)sc21	nt	35%	nt	-19%	-6%[59 µM]
COc1cc(OC)c(-c2c3cc(O)c(=O)cc-3oc3cc(O)c(O)cc23)cc1OC	0.79µM*	-90%	1.1µM*	1.1µM*	10µM*
CCN1CCN(c2cc(C)c3cc(NC(=S)N4CCN(c5ccccc5)CC4)ccc3n2)CC1	nt	7%	?	-17%	-41%[59 µM]
COc1ccc(N2CC(C)Cn3c2nc2c3c(=O)n(CCc3ccccc3)c(=O)n2C)cc1 (stereo unspecified)	4%	25%	0%	-3%	3.2µM*
Cc1ccc(S(=O)(=O)NCC(=O)NCC(=O)OCc2c(F)cccc2Cl)cc1	-21%	18%	3%	-5%	8.9µM*
O=C(O)C1Cc2[nH]cnc2C(c2cccc([N+](=O)[O-])c2)N1 (stereo unspecified)	-4%	40%	?	-12%	10%
CCn1c(CNC(=O)c2ccc(OC)cc2)nnc1SCC(=O)Nc1ccc(C)cc1	nt	20%	-5%	-17%	4%[59 µM]
Cc1ccc(-c2nc3ccccc3o2)cc1NC(=O)c1cccc2c(Cl)cccc12	nt	4%	-15%	-17%	-6%[59 µM]
O=[N+]([O-])c1ccc(COc2ccc(Br)cc2CN2CCOCC2)cc1	-9%	-7%	?	?	50µM*
c1ccc(C[n+]2c(-c3ccccc3)csc2Nc2ccccc2)cc1	-4%	25µM*	7.9µM*	?	11µM*
Clc1cccc(CSc2ccc(-c3ccco3)nn2)c1	nt	9%	9%	72%	16µM*
O=C1CCC(c2ccc3c(c2)CCC3)=NN1	nt	15%	-1%	-11%	16%[2.33 µM]
COc1ccc(OC)c(N=C(C)C2=C(O)COC2=O)c1	nt	16%	-7%	-6%	3.5µM*
COc1ccc(CCN2CC(C(=O)NCCc3ccc(F)cc3)CCC2=O)cc1 (stereo unspecified)	nt	27%	-4%	-14%	21%
N#Cc1nc(Cc2cccc3ccccc23)oc1N1CCC(C(N)=O)CC1	-1%	-4%	-39%	-35%	-14%[59 µM]
Cc1noc(-c2ccc(N(C)Cc3ccccc3)c([N+](=O)[O-])c2)n1	nt	14%	3%	-16%	-6%[59 µM]
SMILES	L3MBTL1 block	HP1b chromo inh	BAZ2B block	JMJD2A Tudor	G9a block
S=c1[nH]nc(-c2cc(-c3ccccc3)n[nH]2)n1/N=C/c1ccccc1	nt	32%	-14%	56µM*	-127%[59 µM]
O=C(Nc1ccccc1N1CCCC1)c1ccc([N+](=O)[O-])o1	nt	-15%	32µM*	?	3%[12.7 µM]
Cc1occc1C(=O)/C(C#N)=C/c1ccc(O)c(Br)c1	nt	-9%	-38%	-22%	50µM*
CC1=C(C(=O)NCc2ccccn2)C2(CCC(C)CC2)OC1=O (stereo unspecified)	-18%	16%	79µM*	28µM*	10µM*
CC(=O)Nc1ccc(C)cc1-c1nc2ccccc2n(CC(=O)c2ccc(C)c(C)c2)c1=O	nt	23%	-1%	-7%	-8%[59 µM]
COc1ccc(Nc2ncc(C(=O)N3CCN(c4ccc(OC)cc4)CC3)c3ccccc23)cc1	nt	8%	-38%	?	18µM*
COc1ccc(S(=O)(=O)NCCc2csc3nc(-c4ccc(OC)c(OC)c4)nn23)cc1C	nt	-3%	-36%	-16%	8%[59 µM]
Cn1cc(P(=O)(N2CCOCC2)N2CCOCC2)cc1P(=S)(N1CCOCC1)N1CCOCC1	5%	2%	1%	-12%	40µM*
CN(C)CCNc1ccc2ncn3c4ccc(O)cc4c(=O)c1c23	nt	9%	nt	?	nt
COc1ccc(-c2cc3ccc(O)c(CN4CCOCC4)c3oc2=O)cc1	nt	53%[57 µM]	48%	50%	46%[59 µM]
C/C(=N\NC(=O)c1ccccc1F)c1ccc2c(c1)Nc1ccccc1S2	-7%	17%	-1%	-19%	?
O=S(=O)(c1cccc(C(F)(F)F)c1)N1CCC(c2cc(-c3cccc4ccccc34)n[nH]2)CC1	-4%	-1%	?	40µM*	-11%[12.7 µM]
COc1ccc(N=Cc2sc3ccccc3c2Cl)cc1	-4%	59%	-6%	-33%	-32%[59 µM]
CNCCCC12CCC(c3ccccc31)c1ccccc12	-8%	38%	-1%	-28%	71µM*!
Cc1ccc(C2CC(c3cccs3)=NN2C(=O)c2ccco2)o1 (stereo unspecified)	-13%	-5%	?	?	35µM*
C=CCSc1nnc(-c2cc3c(-c4ccccc4)nn(C)c3s2)n1C	-4%	33%	-12%	-10%	0%[59 µM]
CC(C)CCn1nnnc1CN1CCN(C(=O)c2ccco2)CC1	nt	9%	-3%	?	50µM*
O=C(O)Cc1ccc(N=Nc2c(O)c(C(=O)O)cc3ccccc23)cc1	25µM*	50µM*	28µM*	56µM*	40µM*
O=C(c1ccco1)N1CCN(Cc2nnnn2C2CCCCC2)CC1	nt	49%	32%	-11%	11%[59 µM]
COc1ccc(-c2cc(=O)n(-c3nc4ccccc4[nH]3)[nH]2)cc1	?	15%	28µM*	?	79µM*
COc1ccc(OC)c(N2Cc3ccccc3C2)c1	-7%	7%	3%	?	7.9µM*

Bioassay records: PubChem, National Center for Advancing Translational Sciences (NCATS)
